The source of these data is the supplement of paper PMC8728848.

The full list was thinned out, with the strongest signals kept by preference.

Holding throughout (experiment): glycan array binding signal (z-score within array); higher = stronger binding
Holding throughout (details): glycan notation: IUPAC condensed, linker removed

For assay [1], the target named is Fuc(a1-2)Gal(b1-3)GalNAc(b1-3)Gal(a1-4)Gal(b1-4)Glc. In short, it runs like this: (§1)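 From the Consortium for Functional Glycomics database, 3228 arrays were curated, keeping only those whose protein sequence was available. Binding is given as a within-array Z-score averaged across arrays sharing a protein sequence and across linkers. Negative Z-scores can be read as non-binding.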

Assay [2] addresses Fuc(a1-2)Gal(b1-4)GlcNAc6S. In short, it runs like this:
as §1

In assay [3] the target is Fuc(a1-2)Gal6S(b1-4)GlcNAc. In short, it runs like this:
as §1

The target in assay [4] is Fuc(a1-2)[Gal(a1-3)]Gal(b1-3)GlcNAc. The procedure, abridged:
as §1

Assay [5] deals with Fuc(a1-2)[GalNAc(a1-3)]Gal(b1-4)GlcNAc. The procedure, abridged:
as §1

The next assay deals with Gal(a1-3)GlcNAc. The procedure, abridged:
as §1

The target of another assay is Gal(a1-4)Gal(b1-4)Gal. In short, it runs like this: as §1
Another assay deals with Gal(a1-4)Gal(b1-4)GalNAc. The procedure, abridged:
as §1

Another assay concerns the target Gal(a1-6)Glc. The procedure, abridged:
as §1

The next assay addresses Gal(b1-3)Gal. The procedure, abridged:
as §1

Assay [6] addresses Gal(b1-3)[Fuc(a1-4)]GlcNAc(b1-3)Gal(b1-4)GlcNAc. The procedure, abridged: as §1
Assay [7] addresses Gal(b1-3)[Neu5Ac(b2-6)]GlcNAc. In short, it runs like this:
as §1

Assay [8] addresses Gal(b1-4)GalNAc(b1-3)[Fuc(a1-2)]Gal(b1-4)GlcNAc. The procedure, abridged: as §1
Assay [9] concerns the target Gal(b1-4)GlcNAc(b1-3)GalNAc. In short, it runs like this:
as §1

The target of assay [10] is Gal(b1-4)GlcNAc(b1-6)[Gal(b1-3)]GlcNAc. The procedure, abridged: as §1
In another assay the target is Gal3S6S(b1-4)GlcNAc6S. The procedure, abridged: as §1
A further assay deals with Gal4S(b1-4)GlcNAc. The procedure, abridged:
as §1

The target in another assay is Gal6S(b1-4)Glc6S. In short, it runs like this: as §1
The target in assay [11] is GlcNAc(b1-4)[GlcNAc(b1-6)]GalNAc. The procedure, abridged:
as §1

Assay [12] concerns the target Neu5Ac(a2-3)Gal(b1-3)GalNAc. In short, it runs like this: as §1
The target in assay [13] is Neu5Ac(a2-3)Gal(b1-4)GlcNAc(b1-3)Gal(b1-4)[Fuc(a1-3)]GlcNAc. The procedure, abridged:
as §1

Assay [14] concerns the target Neu5Ac(a2-3)Gal(b1-4)GlcNAc(b1-6)[Gal(b1-3)]GalNAc. The procedure, abridged:
as §1

The target in assay [15] is Neu5Ac(a2-3)Gal6S(b1-4)GlcNAc. The procedure, abridged: as §1
The target of assay [16] is Neu5Gc(a2-3)Gal(b1-4)GlcNAc. The procedure, abridged:
as §1

B1: Epa1 (Candida glabrata), Q6FUW5_CANGA (protein)
chain: MILNPALFLNKCVCIYTTLILLLLTNGGYATSSNDISLASKDPTTFPLGCSPDITTPKKGLSMELYSYDFRKKGSYPCWDAAYLDPNYPRTGYKSHRLLAKVDGVTGNINFYYHATKGCTPQLGHLPASYNYPKPLTMTNFTMLLYGYFRPKVTGFHTFTISADDLLFVNFGAGNAFDCCRRDSSADHFGNYQAYAIWGSKTAKDELTVHLDAGVYYPIRLFYNNREYDGALSFTFKTESNENTVSDFSEYFFSLDDTEEGCPGLISYDSSCASVKTSKIIGIDYHTETPNENLVPITKTIYHLGIPCTGTTTTPLCGSGFYDPLANKCVTINTSSTSSVTKTTSHTTSKEVSFHSSISSQKTLIPKSIPSPYGPIKSQSIPTEMETSSEISSSEYAFSDVISTPSHSPYTKKHSSLNSSSYTSTVIHSLTSYSISQGIFSTSLSEQNITSKSSTDKFSTATSMSNSITQSSIIISQSSTNNENYTTTSMHTSSDKISTETLNNSISTTTSILFSNSSTILKNNTTIISSDKDTHYHPVNPTIVCSTNKTEIICASITQPSISNSNNHWSSSVLRFNSTTVRSTLPSSAGSNETSINVPFSSSTESNASTSSTSTSNSKTVRSTLPSSAGSNETSINVPFSSSTESNTSTSSTSTSNSKTVRSTLPSSAGSNETSINVPFSSSTESNASTSSTSTSNSKTVRSTPFSSAGIIMTSLSQRNNKSASSYASSNSKCYNTADSCRKVHSTPSYLLTSSYTSEGVDYDCSLVSTKLKINDTNCLNNKHTTKSCLKTSVTTTIPTLEIKTARKSSSNTIGLHSYPTSSPNKSISSAPIIGYISSFKTIKTASPSYQTSDLTTITTITSLNNPGSTAVENTHESNDKSRKTSSNDISSKHSVIKETKDAVESSNKSHQTNTLKCSSIIIASSSHNSYESLGGTTLTLTLSKVYSPQNNDTLPFLEISEVNPSRTVLPESSKMMQYLTSTEERNKTARNTIATNIVSISTFHFEGEGNAIRMGYTQLLLMLIGIIVMNIGT
As for B1, the “glycan array binding signal (z-score)” value in assay [1] was -0.549; in assay [2] it was 1.65; in assay [3] it was -0.128; in [4], -0.553; in [5] it was -0.557; with Gal(a1-3)GlcNAc it was 0.208. The “glycan array binding signal (z-score)” value with Gal(a1-4)Gal(b1-4)Gal is 0.374; with Gal(a1-4)Gal(b1-4)GalNAc, 1.29; with Gal(a1-6)Glc, 0.344; in the assay with Gal(b1-3)Gal, 2.4; in assay [6] it was 1.75; in [7], 0.26. The “glycan array binding signal (z-score)” value in [8] is 2.42; in assay [9], 2.41; in assay [10], 2.48; with Gal3S6S(b1-4)GlcNAc6S, -0.544; in the assay with Gal4S(b1-4)GlcNAc it was -0.551; with Gal6S(b1-4)Glc6S, 2.71. Further, the “glycan array binding signal (z-score)” value was -0.556 in assay [11]; -0.547 in assay [12]; -0.553 in [13]; 1.96 in assay [14]; -0.557 in [15]; -0.549 in [16].
